Screen size: about 39,000 compounds; about 3,300 (8.5%) were called active. The list comes from a sample in which actives are over-represented; it also holds similar structures and randomly drawn compounds.

In the assay the test system is HepG2. Description: cytotoxicity call (relative viability < 0.9). The settings on record: 10 µM.
As to `CC(C)NC(=O)Nc1ccc2c(c1)C(=O)N([C@@H](C)CO)C[C@@H](C)[C@H](CN(C)C(=O)Nc1ccc(C(F)(F)F)cc1)OCCCC[C@H](C)O2`, the cytotoxicity call is “inactive”. Under `Cc1ccc(S(=O)(=O)N(C)C[C@@H]2OCCCC[C@@H](C)Oc3ccc(NC(=O)Nc4ccccc4)cc3C(=O)N([C@@H](C)CO)C[C@@H]2C)cc1` stands “inactive”; under `C[C@@H]1CN([C@@H](C)CO)C(=O)Cc2cc(NC(=O)C3CC3)ccc2O[C@@H]1CN(C)C(=O)Nc1ccccc1`, “inactive”; under `C[C@H]1CCCCO[C@@H](CN(C)Cc2ccc(C(F)(F)F)cc2)[C@@H](C)CN([C@@H](C)CO)C(=O)c2cc(NS(=O)(=O)c3ccc(F)cc3)ccc2O1`, “inactive”.

For the compound `C[C@@H]1CN([C@H](C)CO)C(=O)c2cc(NC(=O)NC3CCCCC3)ccc2O[C@@H]1CN(C)Cc1ccc(Oc2ccccc2)cc1`, the cytotoxicity call is “active”. `Cc1noc(C)c1S(=O)(=O)N(C)C[C@@H]1Oc2ccc(NC(=O)Cn3cnnn3)cc2CC(=O)N([C@@H](C)CO)C[C@@H]1C`: the cytotoxicity call was “inactive”.

In the case of `Cc1ccc(Oc2ccccc2)c(NC(=O)c2ccccc2)c1`, the cytotoxicity call was “active”. Turning to `CCS(=O)(=O)Nc1ccc2c(c1)C(=O)N(C)[C@H]1CC[C@H](CC(=O)NCc3ccc(OC)cc3)O[C@@H]1CO2`, the cytotoxicity call was “inactive”.

On to `COCC(=O)Nc1ccc2c(c1)C(=O)N(C)C[C@H](OC)[C@@H](C)CN(C(=O)c1ccccc1F)[C@H](C)CO2`, for which the cytotoxicity call was “inactive”. The same measure for `C[C@@H]1CN([C@@H](C)CO)C(=O)c2cc(NC(=O)Nc3ccc4c(c3)OCO4)ccc2O[C@@H](C)CCCCO[C@H]1CN(C)Cc1ccc2c(c1)OCO2`: “inactive”. Take `CN(C)C(=O)c1ccc(-c2cccc(-c3nc(C(=O)NC4CCCCC4)cc4c3[C@H](CCO)N([S@@](=O)C(C)(C)C)C4)c2)cc1`: the cytotoxicity call was “inactive”. Take `C[C@H]1CCCCO[C@H](CN(C)C(=O)Nc2ccc(C(F)(F)F)cc2)[C@@H](C)CN([C@@H](C)CO)C(=O)c2cc(NS(=O)(=O)c3cccs3)ccc2O1`: the cytotoxicity call is “inactive”. In the case of `CCCCNc1ccc(C(=O)OCCOCCOCCOCCOCCOCCOCCOCCOCCOC)cc1`, the cytotoxicity call was “inactive”. Take `C[C@@H]1CCCCO[C@@H](CN(C)C(=O)C2CCCCC2)[C@H](C)CN([C@H](C)CO)C(=O)c2cc(NC(=O)Nc3cccc4ccccc34)ccc2O1`: the cytotoxicity call was “inactive”. Regarding `C[C@@H]1CCCCO[C@H](CN(C)S(=O)(=O)c2cccs2)[C@@H](C)CN([C@@H](C)CO)C(=O)c2cc(NC(=O)Nc3ccc(F)cc3)ccc2O1`, the cytotoxicity call is “inactive”. Under `O=C(N[C@@H]1CC[C@H](CCn2cc(C3(O)CCCC3)nn2)O[C@H]1CO)C1CCOCC1` stands “inactive”.

Take `CN1C(=O)c2ccccc2C1=O`: the cytotoxicity call is “inactive”. `C[C@@H]1CN([C@@H](C)CO)C(=O)c2ccccc2-c2ccccc2CO[C@@H]1CN(C)C(=O)Nc1ccc(-c2ccccc2)cc1`: the cytotoxicity call was “inactive”. The same measure for `O=C(O)c1ccccc1Nc1cccc(C(F)(F)F)c1`: “inactive”; for `C[C@@H]1CN([C@@H](C)CO)C(=O)CCCn2nncc2CO[C@@H]1CN(C)C(=O)Nc1ccc(C(F)(F)F)cc1`: “inactive”; for `C[C@H](CO)N1C[C@H](C)[C@@H](CN(C)S(=O)(=O)c2cn(C)cn2)Oc2ncc(C3=CCCC3)cc2C1=O`: “inactive”. Turning to `C[C@H](CO)N1C[C@H](C)[C@@H](CN(C)S(=O)(=O)c2ccc(Cl)cc2)OCCCC[C@H](C)Oc2ccc(NC(=O)Nc3ccc(C(F)(F)F)cc3)cc2C1=O`, the cytotoxicity call was “inactive”. Take `C[C@H]1CN([C@@H](C)CO)C(=O)c2cc(NC(=O)Cn3cnnn3)ccc2O[C@H]1CN(C)Cc1ccc(C(=O)O)cc1`: the cytotoxicity call is “inactive”. Under `COc1ccc([C@@H]([C@H](Cc2ccccc2)OC(C)=O)N2C[C@@H]3[C@H]([C@@H]2Cc2ccccc2)N(C)O[C@@]3(O)[C@@H](O)c2ccccc2)cc1` stands “inactive”. For the compound `C#CC1(O)CCC2C3CCc4cc(OC)ccc4C3CCC21C` (stereo unspecified), the cytotoxicity call was “active”. In the case of `CC(=O)N1CCCC(=O)CC1`, the cytotoxicity call was “inactive”. On to `C[C@H](CO)N1C[C@H](C)[C@H](CN(C)C(=O)Nc2ccc(C(F)(F)F)cc2)OCCCC[C@H](C)Oc2ccc(NS(=O)(=O)c3cccs3)cc2C1=O`, for which the cytotoxicity call is “active”.

On to `COc1ccc(NC(=O)Nc2ccc3c(c2)C(=O)N([C@@H](C)CO)C[C@H](C)[C@@H](CN(C)Cc2ccc(Cl)c(Cl)c2)OCCCC[C@@H](C)O3)cc1`, for which the cytotoxicity call was “inactive”. Take `C[C@@H]1CN([C@@H](C)CO)C(=O)Cc2cc(NC(=O)CCC(F)(F)F)ccc2O[C@H]1CN(C)Cc1ccc(Cl)c(Cl)c1`: the cytotoxicity call is “active”. Take `COc1ccc(NC(=O)Nc2cccc3c2O[C@H](CN(C)Cc2ccc(-c4ccccc4)cc2)[C@@H](C)CN([C@@H](C)CO)C3=O)cc1`: the cytotoxicity call is “active”. The same measure for `O=c1cc(-c2cccc(O)c2)oc2ccc(O)cc12`: “inactive”; for `C[C@@H]1CN([C@@H](C)CO)C(=O)c2cccc(NS(=O)(=O)c3ccccc3)c2O[C@H]1CN(C)S(=O)(=O)c1cccs1`: “inactive”. The same measure for `CN(CC=Cc1ccccc1)Cc1cccc2ccccc12.Cl`: “inactive”; for `COc1ccc(CN(C)C[C@H]2OCCCC[C@@H](C)Oc3ccc(NC(=O)Nc4ccc(C(F)(F)F)cc4)cc3C(=O)N([C@@H](C)CO)C[C@H]2C)cc1`: “active”; for `C[C@H](CO)N1C[C@H](C)[C@H](CN(C)Cc2ccc(-c3ccccc3)cc2)Oc2c(NS(=O)(=O)c3ccc(F)cc3)cccc2C1=O`: “active”. As to `CO[C@@H]1CN(C)C(=O)c2ccc(NC(=O)c3ccccc3)cc2OC[C@@H](C)N(C(=O)CN(C)C)C[C@@H]1C`, the cytotoxicity call was “inactive”.

On to `COc1ccc2c3c(n(c2c1)C)[C@H](CO)N(C[C@]13CN(C1)C(=O)C1CC1)C(=O)CN1CCOCC1`, for which the cytotoxicity call was “inactive”. `C[C@@H]1CN([C@H](C)CO)C(=O)c2c(c3ccccc3n2C)-c2ccccc2CO[C@H]1CN(C)Cc1ccc(Cl)c(Cl)c1`: the cytotoxicity call is “inactive”. With `C[C@H](CO)N1C[C@H](C)[C@@H](CN(C)C(=O)Nc2ccccc2)Oc2ccc(NC(=O)Cn3cnnn3)cc2CC1=O`, the cytotoxicity call was “inactive”.
